# According to PubChem BioAssay (Tox21):
# Unmarked numbers belong to inactive results. Inconclusive results are not listed. A call without a number means that no potency is given here. The source made the active and inactive calls. Unless noted, calls follow the shape of the dose curve; as a rule, active = well fitted curve in the direction sought with a large enough effect in the repeat runs; inconclusive = weak or mixed curves; inactive = no such curve, though single readings can be large; an effect the other way counts as inactive or inconclusive.
# Legend:
# [1] = qHTS assay to identify small molecule agonists of the estrogen receptor alpha (ER-alpha) signaling pathway in the presence of an antagonist - cell viability counter screen (AID 1259386);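 also: cells exposed to compounds for 22 h at 37 °C before the viability read; nearly all actives have a fitted effect of over 30% in size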; also: potency is read from the fitted curve at half-maximal effect
# Outline: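 Steps: 5-day stripped-FBS culture; seed and incubate 24hr; add ICI-182,780 (10.0nM final); pin 15-point compound titration; incubate 22hr at 37C; add CellTiter-Fluor at 21hr; read fluorescence.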
# [2] = target: Progesterone receptor (Homo sapiens) (UniProt P06401); experiment: qHTS assay to identify small molecule agonists of the progesterone receptor (PR) signaling pathway (AID 1346784; calls by dose curve; also: nearly all actives have a fitted effect of over 30% in size)
# Progesterone receptor (Homo sapiens), sequence (P06401 whole entry, looked up): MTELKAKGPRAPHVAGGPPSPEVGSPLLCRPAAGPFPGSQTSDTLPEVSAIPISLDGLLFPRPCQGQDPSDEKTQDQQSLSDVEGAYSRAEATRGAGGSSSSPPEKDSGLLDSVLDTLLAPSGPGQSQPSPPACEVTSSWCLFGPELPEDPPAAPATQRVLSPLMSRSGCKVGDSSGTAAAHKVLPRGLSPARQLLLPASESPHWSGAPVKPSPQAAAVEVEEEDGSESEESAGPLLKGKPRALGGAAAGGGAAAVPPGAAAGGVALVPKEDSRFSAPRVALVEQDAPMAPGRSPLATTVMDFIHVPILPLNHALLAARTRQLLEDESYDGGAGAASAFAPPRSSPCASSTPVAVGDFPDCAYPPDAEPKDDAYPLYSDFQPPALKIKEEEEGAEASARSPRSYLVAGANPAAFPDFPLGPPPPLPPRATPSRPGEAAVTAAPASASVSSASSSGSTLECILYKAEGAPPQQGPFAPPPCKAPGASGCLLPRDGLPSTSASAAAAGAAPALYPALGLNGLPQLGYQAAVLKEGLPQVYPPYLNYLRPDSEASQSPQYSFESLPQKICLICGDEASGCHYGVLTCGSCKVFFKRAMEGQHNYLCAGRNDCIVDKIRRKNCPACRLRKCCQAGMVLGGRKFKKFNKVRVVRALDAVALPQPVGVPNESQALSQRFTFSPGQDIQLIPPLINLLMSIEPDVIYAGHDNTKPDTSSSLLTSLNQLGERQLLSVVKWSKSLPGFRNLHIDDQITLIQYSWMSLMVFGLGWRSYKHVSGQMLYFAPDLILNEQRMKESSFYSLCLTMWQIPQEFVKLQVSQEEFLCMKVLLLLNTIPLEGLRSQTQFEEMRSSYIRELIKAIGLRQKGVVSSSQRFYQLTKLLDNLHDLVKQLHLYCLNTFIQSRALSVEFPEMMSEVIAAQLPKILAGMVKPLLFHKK
# Outline: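 Agonist qHTS: compounds pinned onto 3,000 PR-UAS-bla HEK 293T cells per well in charcoal-stripped serum medium, 16hr at 37C, then beta-lactamase activity measured by LiveBLAzer FRET fluorescence after 2 hours at room temperature.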
# [3] = qHTS assay to identify small molecule antagonists of the progesterone receptor (PR) signaling pathway - cell viability counter screen (AID 1346798); also: nearly all actives have a fitted effect of over 50% in size; also: potency is read from the fitted curve at half-maximal effect
# Outline: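 Cytotoxicity read as CellTiter-Glo luminescence (30 min, room temperature) in the same wells as the beta-lactamase readout. HEK293T PR-UAS-bla cells in charcoal-stripped 2% FBS received compound and R5020, then 16 h at 37C, 5% CO2.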
# [4] = qHTS assay to identify small molecule antagonists of the TGF-beta/Smad signaling pathway - cell viability counter screen (AID 1346824); also: nearly all actives have a fitted effect of over 50% in size
# Outline: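 Cytotoxicity counter-screen run in the same wells as the beta-lactamase Smad reporter read: CellTiter-Glo luminescence after 30 min at room temperature. HEK 293T SBE-bla cells had 5 hr compound exposure at 37 C with TGF-beta1 (0.25 ng/mL stock).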
# [5] = qHTS assay to identify small molecule agonists of the TGF-beta/Smad signaling pathway - cell viability counter screen (AID 1346829); also: top concentration of the series differs between compounds; nearly all actives have a fitted effect of over 45% in size
# Outline: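 After overnight seating at 37 C and 5% CO2, reporter cells got compounds for 5 hr and FRET substrate for 2 hr; cell viability then came from CellTiter-Glo luminescence.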
# [6] = qHTS assay to identify small molecule agonists of the TGF-beta/Smad signaling pathway (AID 1346859; active = well fitted activation curve with a large enough effect in the signal ratio in the repeat runs, not every such curve was filed as active; the % refers to the signal ratio; also: series mostly up to about 77 µM)
# Outline: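 Fluorescence (ex 405 nm; em 460 and 530 nm) was read 2 h after LiveBLAzer FRET substrate at RT. The preceding compound treatment of overnight-plated SBE-bla HEK293T cells lasted 5 h at 37 C.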
# [7] = Human pregnane X receptor (PXR) small molecule agonists, qHTS cell viability counter screen (AID 1346977); also: nearly all actives have a fitted effect of over 50% in size
# Outline: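 Same-well viability read: CellTiter-Fluor added after 23 hr compound exposure, fluorescence measured 1 hr later. Cells were PXR-Luc HepG2 seeded at 2,000/well in 5% charcoal-stripped FBS medium, rested 5 hr before dosing at 37 C.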
# [8] = Caspase-3/7 induction in HepG2 cells by small molecules, qHTS assay (AID 1346978); also: nearly all actives have a fitted effect of over 15% in size
# Outline: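 Caspase-3/7 induction was measured by Caspase-Glo 3/7 luminescence (30 min, room temperature) after a 17 hr compound exposure of wild-type HepG2 cells seeded at 2,000 per well and pre-incubated 5 hr.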
# [9] = Caspase-3/7 induction in CHO-K1 cells by small molecules, qHTS cell viability counter screen (AID 1346979); also: nearly all actives have a fitted effect of over 35% in size; also: potency is read from the fitted curve at half-maximal effect
# Outline: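 Cytotoxicity counter screen: CellTiter-Fluor added to compound-treated wild-type CHO-K1 cells at 16 h (37C, 5% CO2), fluorescence measured 1 h later; same wells as caspase-3/7 measurement.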
# [10] = Caspase-3/7 induction in CHO-K1 cells by small molecules, qHTS assay (AID 1346980); also: nearly all actives have a fitted effect of over 15% in size
# Outline: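 Luminescent Caspase-Glo 3/7 read (30min, room temperature) quantified apoptosis induction. Cells were wild-type CHO-K1, treated with compound for 17hr at 37 C and 5% CO2.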
# [11] = Caspase-3/7 induction in HepG2 cells by small molecules, qHTS cell viability counter screen (AID 1346981); also: series mostly up to about 92 µM; nearly all actives have a fitted effect of over 30% in size
# Outline: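 The parent HepG2 line is plated at 2,000 cells per well and rested 5 hr before compound pinning from DMSO stocks. Following a 16-hr treatment at 37 C, a fluorogenic live-cell substrate (CellTiter-Fluor) reports viability after 1 hr.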
# [12] = target: Nuclear receptor subfamily 1 group I member 2 (Homo sapiens) (UniProt O75469); experiment: Human pregnane X receptor (PXR) small molecule agonists, qHTS assay (AID 1346982); also: nearly all actives have a fitted effect of over 35% in size; also: potency is read from the fitted curve at half-maximal effect
# Nuclear receptor subfamily 1 group I member 2 (Homo sapiens), sequence (O75469 whole entry, looked up): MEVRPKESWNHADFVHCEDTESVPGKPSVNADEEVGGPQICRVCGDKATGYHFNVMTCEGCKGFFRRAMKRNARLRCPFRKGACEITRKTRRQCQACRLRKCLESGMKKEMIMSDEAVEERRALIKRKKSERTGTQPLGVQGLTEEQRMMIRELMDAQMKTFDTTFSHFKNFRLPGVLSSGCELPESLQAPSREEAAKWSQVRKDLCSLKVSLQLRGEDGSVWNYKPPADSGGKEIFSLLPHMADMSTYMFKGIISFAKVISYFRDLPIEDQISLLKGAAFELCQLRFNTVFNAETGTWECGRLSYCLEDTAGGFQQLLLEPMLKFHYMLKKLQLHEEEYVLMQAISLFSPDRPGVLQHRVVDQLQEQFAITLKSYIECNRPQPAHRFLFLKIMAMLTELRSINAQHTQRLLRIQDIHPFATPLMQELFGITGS
# Outline: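 After plating in 5% charcoal-stripped FBS and a 5 hr rest, PXR-Luc HepG2 cells received compounds in DMSO. Following 24 hr at 37 C, ONE-Glo was added and light output read.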
# [13] = qHTS assay to identify small molecule agonists of the progesterone receptor (PR) signaling pathway - cell viability counter screen (AID 1346799; calls by dose curve; also: nearly all actives have a fitted effect of over 45% in size)
# Outline: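 Cytotoxicity measured by CellTiter-Glo luminescence (30 min, RT) in the same wells as the PR beta-lactamase agonist read. Those HEK293T cells had 16 h compound treatment at 37 C in 2% charcoal-stripped FBS medium.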
# [14] = target: Thyrotropin-releasing hormone receptor (Homo sapiens) (UniProt P34981); experiment: qHTS assay to identify small molecule antagonists of the thyrotropin-releasing hormone receptor (TRHR) signaling pathway (AID 1346877; active = well fitted inhibition curve with a large enough effect in the repeat runs, not every such curve was filed as active; also: series mostly up to about 51 µM)
# Thyrotropin-releasing hormone receptor (Homo sapiens), sequence (P34981 whole entry, looked up): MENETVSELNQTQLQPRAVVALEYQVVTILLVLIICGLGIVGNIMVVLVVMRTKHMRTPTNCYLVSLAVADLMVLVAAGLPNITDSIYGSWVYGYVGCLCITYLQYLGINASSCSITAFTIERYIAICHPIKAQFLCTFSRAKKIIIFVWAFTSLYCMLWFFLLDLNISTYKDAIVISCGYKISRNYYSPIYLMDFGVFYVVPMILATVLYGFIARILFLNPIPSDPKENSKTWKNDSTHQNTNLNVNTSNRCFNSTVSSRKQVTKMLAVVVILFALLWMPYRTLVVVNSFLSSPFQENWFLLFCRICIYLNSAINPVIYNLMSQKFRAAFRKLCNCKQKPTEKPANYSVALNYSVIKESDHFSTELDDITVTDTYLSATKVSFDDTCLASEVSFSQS
# Outline: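 Human TRHR in HEK293 cells; inhibition of the intracellular calcium rise triggered by 1 nM TRH was followed by fluorescence over 3 min. Compounds were run at 15 concentrations, three replicates each.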
# [15] = target: Thyrotropin-releasing hormone receptor (Homo sapiens) (UniProt P34981); experiment: qHTS assay to identify small molecule agonists of the thyrotropin-releasing hormone receptor (TRHR) signaling pathway (AID 1346891; calls by dose curve; also: series mostly up to about 58 µM)
# Outline: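 Agonist-mode intracellular calcium readout: kinetic fluorescence over 3 min at 1 s intervals after compound addition to TRHR-HEK293 cells (18 h seeded, 2 h dye-loaded at 37 C). Fifteen concentrations, triplicates.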
# [16] = target: Nuclear receptor subfamily 1 group I member 2 (Rattus norvegicus) (UniProt Q9R1A7); experiment: Rat pregnane X receptor (rPXR) activation by small molecules, qHTS assay (AID 1346983); conditions: rPXR luciferase reporter cells, One-Glo luminescence, 24 h; max activation: active compounds read high; also: nearly all actives have a fitted effect of over 20% in size; also: potency is read from the fitted curve at half-maximal effect
# Nuclear receptor subfamily 1 group I member 2 (Rattus norvegicus), sequence (Q9R1A7 whole entry, looked up): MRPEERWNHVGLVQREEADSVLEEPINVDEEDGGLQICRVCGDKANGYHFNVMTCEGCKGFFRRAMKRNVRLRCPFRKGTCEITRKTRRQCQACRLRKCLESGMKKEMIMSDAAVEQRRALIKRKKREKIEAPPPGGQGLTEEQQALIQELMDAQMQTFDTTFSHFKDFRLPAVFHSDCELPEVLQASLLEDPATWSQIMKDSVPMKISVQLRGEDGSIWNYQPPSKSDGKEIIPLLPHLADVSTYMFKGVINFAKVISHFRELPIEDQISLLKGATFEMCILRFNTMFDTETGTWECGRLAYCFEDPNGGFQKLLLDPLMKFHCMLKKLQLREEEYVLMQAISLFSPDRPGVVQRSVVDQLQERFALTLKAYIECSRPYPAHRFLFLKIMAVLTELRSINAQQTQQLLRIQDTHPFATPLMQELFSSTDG
# Outline: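 Luminescent readout (One-Glo luciferase, 30 min room temperature) followed 24 hr compound treatment at 37 C of rPXR cells plated 2,000 per well and preincubated 5hr; qHTS format with compounds delivered in DMSO.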
# [17] = target: Nuclear receptor subfamily 1 group I member 2 (Homo sapiens) (UniProt O75469); experiment: Human pregnane X receptor (PXR) activation by small molecules, qHTS assay (AID 1346985); also: nearly all actives have a fitted effect of over 40% in size
# Outline: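 DPX-2 cells (HepG2 co-transfected with a PXR response element and a CYP3A4-promoter luciferase construct) were seeded at 2,000 per well, rested 5 hr at 37C, then exposed to DMSO-dissolved compounds for 24 hr. Activation was read as luciferase luminescence.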
# [18] = target: Acetylcholinesterase (Homo sapiens) (UniProt P22303); experiment: Acetylcholinesterase (AChE) small molecule antagonists: colormetric cell-based qHTS assay (AID 1347395; calls by dose curve; also: nearly all actives have a fitted effect of over 30% in size; also: potency is read from the fitted curve at half-maximal effect)
# Acetylcholinesterase (Homo sapiens), sequence (P22303 whole entry, looked up): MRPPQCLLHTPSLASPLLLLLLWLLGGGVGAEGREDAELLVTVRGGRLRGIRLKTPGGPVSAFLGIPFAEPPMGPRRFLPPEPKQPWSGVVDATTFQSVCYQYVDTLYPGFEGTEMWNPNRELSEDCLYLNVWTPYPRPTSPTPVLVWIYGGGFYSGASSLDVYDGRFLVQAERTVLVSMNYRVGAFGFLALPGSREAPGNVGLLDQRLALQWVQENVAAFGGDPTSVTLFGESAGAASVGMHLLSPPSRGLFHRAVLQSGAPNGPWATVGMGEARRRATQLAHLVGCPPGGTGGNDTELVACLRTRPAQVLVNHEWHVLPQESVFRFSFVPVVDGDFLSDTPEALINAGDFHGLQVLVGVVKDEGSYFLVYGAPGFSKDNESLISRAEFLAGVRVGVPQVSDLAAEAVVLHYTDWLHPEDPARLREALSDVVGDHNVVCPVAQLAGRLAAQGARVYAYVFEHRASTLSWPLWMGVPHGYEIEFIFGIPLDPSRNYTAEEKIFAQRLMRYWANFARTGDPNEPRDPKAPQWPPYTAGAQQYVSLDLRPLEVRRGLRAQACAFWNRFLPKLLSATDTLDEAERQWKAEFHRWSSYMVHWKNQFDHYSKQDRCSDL
# Outline: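 Colorimetric readout: DTNB quantifies thiocholine from acetylthiocholine hydrolysed by endogenous AChE of SH-SY5Y cells (2,000/well, plated overnight). Compound pretreatment 30 min, substrate incubation 90 min, both 37 C.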
# [19] = target: Nuclear receptor subfamily 1 group I member 2 (Homo sapiens) (UniProt O75469); experiment: CYP3A4 induction through human pregnane X receptor (PXR) by small molecules, qHTS assay (AID 1346984); also: nearly all actives have a fitted effect of over 40% in size
# Outline: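 Human PXR activation is tracked via CYP3A4 promoter-luciferase in DPX-2 (HepG2) cells. Compounds treat cells for 24hr at 37C, and luminescence is read after One-Glo.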
# [20] = target: Progesterone receptor (Homo sapiens) (UniProt P06401); experiment: qHTS assay to identify small molecule antagonists of the progesterone receptor (PR) signaling pathway (AID 1346795; active = well fitted inhibition curve with a large enough effect in the signal ratio in the repeat runs, not every such curve was filed as active; the % refers to the signal ratio)
# Outline: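 Antagonist mode with agonist R5020 at 1 nM final and 16 hr incubation at 37C. Reporter was beta-lactamase driven by UAS in HEK293T (PR-UAS-bla), 2% charcoal-stripped serum; signal from LiveBLAzer FRET substrate, 2 hr at room temperature.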
smiles,measurement,setting,value
CC(Oc1ccc(Oc2ncc(C(F)(F)F)cc2Cl)cc1)C(=O)O (stereo unspecified),Potency,[1],inactive
same,Potency,[2],inactive
same,Potency,[3],7.7 µM (active)
same,Potency,[4],inactive
same,outcome,[5],inactive
same,outcome,[6],inactive
same,Potency,[7],inactive
same,Potency,[8],inactive
same,Potency,[9],inactive
same,Potency,[10],inactive
same,Potency,[11],inactive
same,Potency,[12],inactive
CC(=O)[C@H]1CC[C@H]2[C@@H]3CC[C@H]4C[C@H](O)CC[C@]4(C)[C@H]3C(=O)C[C@]12C,Potency,[1],inactive
same,Potency,[2],inactive
same,Potency,[3],inactive
same,Potency,[13],inactive
same,Potency,[4],inactive
same,outcome,[5],inactive
same,outcome,[6],inactive
same,outcome,[14],inactive
same,outcome,[15],inactive
same,Potency,[7],inactive
same,Potency,[8],inactive
same,Potency,[9],inactive
same,Potency,[10],inactive
same,Potency,[11],inactive
same,Potency,[16],11.2 µM (active)
same,Potency,[17],inactive
CCOC(=O)NC(=S)Nc1ccccc1NC(=S)NC(=O)OCC,Potency,[1],inactive
same,Potency,[2],inactive
same,Potency,[13],inactive
same,Potency,[4],inactive
same,outcome,[5],inactive
same,outcome,[6],inactive
same,outcome,[15],inactive
same,Potency,[8],inactive
same,Potency,[10],inactive
same,Potency,[11],inactive
same,Potency,[12],27.3 µM (active)
same,Potency,[18],inactive
CCOC(=O)/C=C(C)/C=C/C[C@@H](C)CCCC(C)C,Potency,[1],inactive
same,Potency,[2],inactive
same,Potency,[13],inactive
same,Potency,[4],inactive
same,outcome,[5],inactive
same,outcome,[6],inactive
same,outcome,[14],inactive
same,outcome,[15],inactive
same,Potency,[11],inactive
same,max activation,[16],-2.62%
same,Potency,[19],inactive
same,Potency,[17],inactive
same,Potency,[18],inactive
COP(N)(=S)Oc1ccccc1C(=O)OC(C)C (stereo unspecified),Potency,[1],inactive
same,Potency,[2],inactive
same,Potency,[3],inactive
same,Potency,[13],inactive
same,outcome,[5],inactive
same,outcome,[6],inactive
same,Potency,[7],inactive
same,Potency,[8],inactive
same,Potency,[9],inactive
same,Potency,[10],inactive
same,Potency,[11],inactive
O=C(NCO)NCO,Potency,[1],inactive
same,Potency,[2],inactive
same,Potency,[3],inactive
same,Potency,[13],inactive
same,outcome,[5],inactive
same,outcome,[6],inactive
same,Potency,[7],inactive
same,Potency,[8],inactive
same,Potency,[9],inactive
same,Potency,[10],inactive
same,Potency,[11],inactive
same,Potency,[12],inactive
same,Potency,[18],inactive
CCN(CC)C(=O)[C@@H]1C=C2c3cccc4[nH]cc(c34)C[C@H]2N(C)C1,Potency,[1],56.7 µM (active)
same,Potency,[2],inactive
same,Potency,[20],inactive
same,Potency,[4],inactive
same,outcome,[5],inactive
same,outcome,[6],inactive
same,outcome,[14],inactive
same,outcome,[15],inactive
same,Potency,[8],inactive
same,Potency,[9],89.8 µM (active)
same,Potency,[10],inactive
same,Potency,[12],80 µM (active)
same,Potency,[18],73.8 µM (active)
Cc1cc(C)nc(Nc2ccccc2)n1,Potency,[1],inactive
same,Potency,[2],inactive
same,Potency,[13],inactive
same,Potency,[4],inactive
same,outcome,[5],inactive
same,outcome,[6],inactive
same,outcome,[14],inactive
same,outcome,[15],inactive
same,Potency,[7],inactive
same,Potency,[8],inactive
same,Potency,[9],inactive
same,Potency,[10],inactive
same,Potency,[11],inactive
same,Potency,[18],inactive
C[C@]12CC[C@H]3[C@@H](CCC4=CC(=O)CC[C@@]43C)[C@@H]1CC[C@@H]2C(=O)O,Potency,[1],inactive
same,Potency,[2],inactive
same,Potency,[3],inactive
same,Potency,[13],inactive
same,Potency,[4],inactive
same,outcome,[5],inactive
same,Potency,[7],inactive
same,Potency,[8],inactive
same,Potency,[10],inactive
same,Potency,[11],inactive
same,Potency,[12],inactive
same,Potency,[18],inactive
